± gives the standard deviation. Bounds are passed on as bounds.

In one experiment the test system is MILI (PIWIL2) piRISC loaded with L1MC piRNA (26 nt). Nature of the experiment: pre-steady-state target cleavage rate (min^-1); guide: L1MC piRNA 5'p-UAACUAAAUACUAUGCAAGCUGUAGG; MIWI and MILI are mouse PIWI proteins and EfPiwi is from a freshwater sponge; tags in brackets are library labels; higher = faster piRNA-guided slicing of the target. The conditions noted are these: auxiliary factor: 500 nM mouse GTSF1. The method in brief:
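A transcribed, DNA-blocked target RNA library (0.1 nM) and 1 nM active affinity-purified piRISC bearing one synthetic guide were incubated in HEPES–potassium acetate buffer at 33 °C for 0–8 or 0–960 min, either with or without 500 nM GTSF1 partner protein. Uncleaved targets were sequenced, normalised to depth and to weakly complementary targets, and pooled over three trials, with k3 capped at 0.0001 min^-1. The pre-steady-state cleavage rate was derived with a burst-and-steady-state fit.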
Regarding UCCUGCUACAGCAACCAUAGUAUUUAGAAA, the “pre-steady-state target cleavage rate” value was determined as 0.102 ± 0.03.

Take UCCUGGAUGUCGAUGGAUAGUAUUUAGUAA: the “pre-steady-state target cleavage rate” value was found to be 0.00684 ± 0.0036.

Consider UCCUGGUACAGCUUGCAUAGUUUUUUCAAA, for which the “pre-steady-state target cleavage rate” value is 0.0153 ± 0.0075.

As to UCCUGGAACAGCUUGCAUUGUAUUUACUUA, the “pre-steady-state target cleavage rate” value was found to be 0.163 ± 0.028.

Regarding UCCUGGAUGAGCUUGCAUAGUAUUUUGAUA, the “pre-steady-state target cleavage rate” value amounted to 0.0343 ± 0.014.

As for UCCUGGAUGUCGAAGCAUAGUAUUAAGUUA, the “pre-steady-state target cleavage rate” value is 0.034 ± 0.0088.

Turning to UCCUGGAUGUCGAACCUAUAGUAUUUAGUUA, the “pre-steady-state target cleavage rate” value was 0.00362 ± 0.0029.

The same experiment, now with this note: auxiliary factor: none (no GTSF1).
As for UCCUGGAUGUCGAACGUAUGCUAUUUAGUUA, the “pre-steady-state target cleavage rate” value is less than 0.0001.

With UCCUGGAACAGCUUGCAUAGGUAUUUAGUUA, the “pre-steady-state target cleavage rate” value is 0.00517 ± 0.0026.

Turning to UCCUGGAUGUCGUACGAUAGUAUUUAGUUA, the “pre-steady-state target cleavage rate” value was less than 0.0001.

As for UCCUGGAUGUCGAACGUUAGUAAUUUGUUA, the “pre-steady-state target cleavage rate” value was less than 0.0001.

In the case of UCCUGGAUGUCGAACGUAAGUAUUUAGUUUA, the “pre-steady-state target cleavage rate” value was less than 0.0001.

Turning to UCCUGGAUGUCGUUGCAUAGUUUUAAGUUA, the “pre-steady-state target cleavage rate” value was determined as 0.0042 ± 0.0022.

Regarding UCCUGGAUGUCGAACGUAUGUACUUUAGUUA, the “pre-steady-state target cleavage rate” value was less than 0.0001.

As to “UCCUGGAUGUCGAACGUAAGUAUUUAGUUC [g2:g12:cont:t1C]”, the “pre-steady-state target cleavage rate” value was less than 0.0001.

UCCUGGAUGUCGAACGUUAGUAUUAACUUA: the “pre-steady-state target cleavage rate” value was less than 0.0001.

For the origin of these results see the supplement of paper PMC10338343.
